Test results as given in PubChem BioAssay (Tox21).
Records with an inconclusive call do not appear. Active and inactive are the calls of the source. Unless noted, calls follow the shape of the dose curve; as a rule, active = well fitted curve in the direction sought with a large enough effect in the repeat runs; inconclusive = weak or mixed curves; inactive = no such curve, though single readings can be large; an effect the other way counts as inactive or inconclusive.

Columns and labels:
[1] = target: Retinoic acid receptor RXR-alpha (Homo sapiens) (UniProt P19793); test: qHTS assay to identify small molecule agonists of the RXR signaling pathway (AID 1159527; calls by dose curve; also: nearly all actives have a fitted effect of over 35% in size)
Retinoic acid receptor RXR-alpha (Homo sapiens), sequence (P19793 whole entry, looked up): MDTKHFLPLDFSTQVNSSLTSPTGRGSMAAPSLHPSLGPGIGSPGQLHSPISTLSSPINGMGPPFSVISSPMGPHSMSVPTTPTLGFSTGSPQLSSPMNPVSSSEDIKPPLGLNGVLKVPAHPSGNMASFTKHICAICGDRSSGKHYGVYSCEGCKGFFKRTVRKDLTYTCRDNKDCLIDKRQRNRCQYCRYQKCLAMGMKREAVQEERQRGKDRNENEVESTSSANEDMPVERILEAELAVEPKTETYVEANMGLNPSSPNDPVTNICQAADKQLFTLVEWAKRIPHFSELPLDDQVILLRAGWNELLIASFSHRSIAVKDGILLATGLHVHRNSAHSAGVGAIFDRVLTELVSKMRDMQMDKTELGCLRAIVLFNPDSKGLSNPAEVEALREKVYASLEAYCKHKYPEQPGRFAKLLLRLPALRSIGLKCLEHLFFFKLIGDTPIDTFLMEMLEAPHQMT
Method in brief: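 Compounds in DMSO were added to RXR-alpha-UAS-bla HEK 293T cells kept in 2% charcoal-stripped serum, and incubated 16 hr at 37 C with 5% CO2. Reporter signal came from a 2 hr B/G FRET substrate step.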

[2] = qHTS assay to identify small molecule agonists of the RXR signaling pathway - cell viability counter screen (AID 1159529);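 also: HEK 293T cells carrying an RXR-alpha UAS beta-lactamase reporter; series mostly up to about 77 µM; nearly all actives have a fitted effect of over 50% in size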
Method in brief: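 Counter screen: CellTiter-Glo luminescence. Cells: RXR-alpha-UAS-bla HEK 293T. Medium: 2% charcoal-stripped FBS. Treatment: 16 h, 37 C. Reagent incubation: 30 min, RT.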

[3] = qHTS assay to identify small molecule antagonists of the retinoid acid receptor (RAR) signaling pathway - cell viability counter screen (AID 1159551); also: nearly all actives have a fitted effect of over 35% in size
Method in brief: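 ATP-based viability, C3RL4 cells, 6 h at 37 C with 1 uM final retinol co-added after compound; luminescence read 30 min post CellTiter-Glo, RT.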

[4] = qHTS assay to identify small molecule antagonists of the retinoic acid receptor (RAR) signaling pathway (AID 1159552; also: nearly all actives have a fitted effect of over 50% in size)
Method in brief: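 Antagonism of retinol-induced RARE reporter activity was measured in C3RL4 cells. Exposure to compounds and 1 uM final retinol lasted 6 hr at 37 C, with luminescence as endpoint.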

[5] = qHTS assay to identify small molecule agonists of the retinoic acid receptor (RAR) signaling pathway (AID 1159553)
Method in brief: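 Quantitative high-throughput format: the Tox21 10K library was tested on C3RL4 RARE-luciferase cells for 6 hr at 37 C and 5% CO2, with luminescence measured after a 30 min room-temperature reagent step.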

[6] = qHTS assay to identify small molecule antagonists of the estrogen related receptor (ERR) signaling pathway from Tox21 library - cell viability counter screen (AID 1224834); also: nearly all actives have a fitted effect of over 30% in size
Method in brief: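 Compounds in DMSO were pinned onto ERR cells that had been incubated for 6 h, and the plates were held at 37 C for 17.5 h. CellTiter-Fluor reagent was then added and fluorescence was measured after 30 min.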

[7] = target: Luciferin 4-monooxygenase (Photinus pyralis) (UniProt P08659); test: qHTS assay to identify small molecule inhibitors of firefly luciferase (AID 1224835); also: series mostly up to about 120 µM; nearly all actives have a fitted effect of over 25% in size
Luciferin 4-monooxygenase (Photinus pyralis), sequence (P08659 whole entry, looked up): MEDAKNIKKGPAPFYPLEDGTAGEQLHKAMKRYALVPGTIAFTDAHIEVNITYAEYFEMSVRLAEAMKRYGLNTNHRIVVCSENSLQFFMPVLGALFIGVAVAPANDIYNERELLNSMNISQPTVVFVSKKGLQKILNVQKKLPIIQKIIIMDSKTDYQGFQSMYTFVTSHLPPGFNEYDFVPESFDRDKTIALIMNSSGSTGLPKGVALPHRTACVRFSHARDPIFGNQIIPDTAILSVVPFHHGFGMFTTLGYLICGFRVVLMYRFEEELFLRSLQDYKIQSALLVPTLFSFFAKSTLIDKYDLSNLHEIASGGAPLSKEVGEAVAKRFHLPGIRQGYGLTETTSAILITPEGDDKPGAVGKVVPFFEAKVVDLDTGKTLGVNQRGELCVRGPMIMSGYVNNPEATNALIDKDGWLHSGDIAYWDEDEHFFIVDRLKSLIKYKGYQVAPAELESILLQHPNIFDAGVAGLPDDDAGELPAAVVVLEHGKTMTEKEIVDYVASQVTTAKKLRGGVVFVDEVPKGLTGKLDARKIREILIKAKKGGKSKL
Method in brief: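 Inhibition of purified Photinus luciferase is measured by luminescence. Substrate levels (D-luciferin, ATP) sit at their KM values. Each compound is tested in a concentration series.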

[8] = qHTS assay to identify small molecule agonists of the constitutive androstane receptor (CAR) signaling pathway - cell viability counter screen (AID 1224836); also: series mostly up to about 92 µM; nearly all actives have a fitted effect of over 45% in size
Method in brief: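 Double-stable HepG2 hepatoma cells (hCAR plus CYP2B6-2.2kb) are treated for 23 h at 37 C with test compounds in 15-point concentration series. PK11195 at 0.75 uM final is co-added. Cell viability is quantified by CellTiter-Fluor.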

[9] = qHTS assay to identify small molecule antagonists of the constitutive androstane receptor (CAR) signaling pathway - cell viability counter screen (AID 1224837); also: series mostly up to about 92 µM; nearly all actives have a fitted effect of over 45% in size
Method in brief: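 Cells are seeded, rested 4 hr at 37 C/5% CO2, dosed with compound (15-point series) and 50 nM CITCO, incubated a further 23 hr, and then CellTiter-Fluor reagent is added before fluorescence is read. The line is HepG2 with stable hCAR and CYP2B6-2.2kb.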

[10] = target: Nuclear receptor subfamily 1 group I member 3 (Homo sapiens) (UniProt Q14994); test: qHTS assay to identify small molecule agonists of the constitutive androstane receptor (CAR) signaling pathway (AID 1224839);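 also: HepG2 cells stably carrying human CAR and a CYP2B6 luciferase reporter; series mostly up to about 92 µM; nearly all actives have a fitted effect of over 15% in size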
Nuclear receptor subfamily 1 group I member 3 (Homo sapiens), sequence (Q14994 whole entry, looked up): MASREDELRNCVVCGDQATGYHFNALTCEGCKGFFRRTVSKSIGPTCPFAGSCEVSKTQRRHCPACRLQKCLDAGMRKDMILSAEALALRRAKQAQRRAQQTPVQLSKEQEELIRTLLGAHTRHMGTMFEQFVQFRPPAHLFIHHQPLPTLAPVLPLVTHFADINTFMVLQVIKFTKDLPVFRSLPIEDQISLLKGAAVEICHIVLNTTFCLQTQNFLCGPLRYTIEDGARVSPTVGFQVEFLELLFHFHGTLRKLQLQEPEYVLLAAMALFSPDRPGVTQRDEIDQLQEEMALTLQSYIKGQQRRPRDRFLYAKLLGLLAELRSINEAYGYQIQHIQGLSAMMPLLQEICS
Method in brief: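 Readout: firefly luciferase luminescence via ONE-Glo. System: HepG2 double-stable for hCAR and CYP2B6-2.2kb. Conditions: 15-point compound titration, PK11195 at 0.75 uM final, 24 h incubation.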

[11] = qHTS assay to identify small molecule antagonists of the estrogen related receptor signaling pathway with the pleiotropic PPARgamma coactivator (PGC) from Tox21 10K library - cell viability counter screen (AID 1224840; active = well fitted cell-killing curve with a large enough effect in the repeat runs, not every such curve was filed as active; also: nearly all actives have a fitted effect of over 40% in size)
Method in brief: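 Cell viability is measured by CellTiter-Fluor fluorescence in PGC/ERR cells that receive compounds after a 6-hour attachment period and are then incubated 17.5 hours at 37 C.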

[12] = target: Thyrotropin receptor (Homo sapiens) (UniProt P16473); test: qHTS assay to identify small molecule agonists of the thyroid stimulating hormone receptor (TSHR) signaling pathway (AID 1224843; calls by dose curve; also: nearly all actives have a fitted effect of over 45% in size)
Thyrotropin receptor (Homo sapiens), sequence (P16473 whole entry, looked up): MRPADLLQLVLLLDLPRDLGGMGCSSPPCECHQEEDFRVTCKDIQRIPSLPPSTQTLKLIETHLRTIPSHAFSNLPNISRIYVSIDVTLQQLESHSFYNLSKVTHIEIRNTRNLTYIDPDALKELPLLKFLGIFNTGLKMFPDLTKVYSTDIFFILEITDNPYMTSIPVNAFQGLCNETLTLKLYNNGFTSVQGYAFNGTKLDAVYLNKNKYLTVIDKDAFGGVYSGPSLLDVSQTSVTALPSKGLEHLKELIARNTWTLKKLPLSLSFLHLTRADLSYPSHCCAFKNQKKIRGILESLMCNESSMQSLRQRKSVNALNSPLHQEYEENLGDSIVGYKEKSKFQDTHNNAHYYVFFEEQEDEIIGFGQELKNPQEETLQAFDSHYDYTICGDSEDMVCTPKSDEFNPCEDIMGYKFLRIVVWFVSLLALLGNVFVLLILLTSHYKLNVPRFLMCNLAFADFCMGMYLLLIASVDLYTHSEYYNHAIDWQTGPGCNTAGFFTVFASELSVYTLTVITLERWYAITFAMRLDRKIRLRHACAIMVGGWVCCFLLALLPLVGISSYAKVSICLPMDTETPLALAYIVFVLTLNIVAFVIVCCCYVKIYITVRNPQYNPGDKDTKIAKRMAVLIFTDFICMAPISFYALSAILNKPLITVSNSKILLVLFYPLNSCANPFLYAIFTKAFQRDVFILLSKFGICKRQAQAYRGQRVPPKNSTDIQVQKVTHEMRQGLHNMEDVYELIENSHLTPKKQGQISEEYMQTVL
Method in brief: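 A cell-based cAMP HTRF format was run in TSHR-transfected HEK293 cells, 800 per well. Treatment: 30 min, room temperature. Detection: 1 h with labelled cAMP and anti-cAMP cryptate. Concentration-response over 15 points, three replicates.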

[13] = qHTS assay to identify small molecule agonists of the hypoxia (HIF-1) signaling pathway - cell viability counter screen (AID 1224844; calls by dose curve; also: nearly all actives have a fitted effect of over 50% in size)
Method in brief: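 Viability counter screen: HRE-bla ME-180 cells plated 5 hrs before compound addition, treated 17 hrs at 37C and 5% CO2, then CellTiter-Glo added after the FRET reporter read; luminescence after 30 min.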

[14] = qHTS assay to identify small molecule agonists of H2AX (AID 1224845; active = well fitted activation curve with a large enough effect in the signal ratio in the repeat runs, not every such curve was filed as active; the % refers to the signal ratio)
Method in brief: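 Phospho-H2AX Ser139 measured by HTRF (ex 320 nm; em 665 and 620 nm) after 24 hr antibody incubation. Compounds, 15 concentrations, 0.76% DMSO, were applied to CHO-K1 cells for 3hr at 37C before lysis.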

[15] = qHTS assay to identify small molecule agonists of the hypoxia (HIF-1) signaling pathway (AID 1224846; active = well fitted activation curve with a large enough effect in the signal ratio in the repeat runs, not every such curve was filed as active; the % refers to the signal ratio)
Method in brief: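 Agonist mode reporter screen. ME-180 cells stably expressing bla under HRE control received test compounds in DMSO for 17 hrs (37C, 5% CO2), and beta-lactamase activity was then detected with the CCF4-AM FRET substrate.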

[16] = target: Nuclear receptor subfamily 1 group I member 3 (Homo sapiens) (UniProt Q14994); test: qHTS assay to identify small molecule antagonists of the constitutive androstane receptor (CAR) signaling pathway (AID 1224838);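 also: HepG2 cells stably expressing hCAR with CYP2B6 luciferase reporter stimulated by CITCO; nearly all actives have a fitted effect of over 40% in size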
Method in brief: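 Luminescence from a CYP2B6-2.2kb promoter reporter in hCAR-expressing HepG2 cells reflects CAR signaling. Cells received compounds at 15 concentrations and 50 nM CITCO (final), then incubated 24 h at 37 C/5% CO2.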

[17] = qHTS assay to identify small molecule agonists of H2AX - cell viability counter screen (AID 1224847; calls by dose curve;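 also: wild-type CHO-K1 cells; top concentration of the series differs between compounds; nearly all actives have a fitted effect of over 30% in size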)
Method in brief: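 For this counter screen, overnight-attached CHO-K1 cells received test compounds (15 concentrations, 0.76% DMSO final); 3 hr later at 37C, CellTiter-Glo reagent was added and luminescence recorded after 30 min at room temperature.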

[18] = qHTS assay to identify small molecule agonists of the estrogen related receptor signaling pathway with the pleiotropic PPARgamma coactivator (PGC) from Tox21 10K library (AID 1224842); also: nearly all actives have a fitted effect of over 15% in size
Method in brief: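 Luminescence from One-Glo (30 min, room temperature) measured after PGC/ERR cells had 18 h at 37 C with pinned compound (23 nL in DMSO). Cells had been seeded at 2,000 per well and pre-incubated 6 h.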

Measured: Potency

CC(=O)CC(=O)OC(C)(C)C
not listed: [16] | [17] | [18]
inactive: all other assays above

CC12CCC(C1)C(C)(C)C2O (stereo unspecified)
not listed: [14] | [18]
inactive: all other assays above

CN(C)CC/C=C1/c2ccccc2COc2ccc(CC(=O)O)cc21
not listed: [14] | [18]
inactive: all other assays above

CC1CCc2c(N3CCC(O)CC3)c(F)cc3c(=O)c(C(=O)O)cn1c23 (stereo unspecified)
not listed: [7] | [15] | [16]
inactive: all other assays above

CC(=O)CC(=O)Nc1ccc(C)cc1C
not listed: [7] | [18]
inactive: all other assays above

CC(=O)C1C(=O)C=C(C)OC1=O (stereo unspecified)
not listed: [7] | [16] | [18]
inactive: all other assays above

O=C(O)[C@H](O)c1ccccc1
not listed: [7] | [16] | [18]
inactive: all other assays above

N#CCC(=O)NN
not listed: [7] | [18]
inactive: all other assays above

CCNC(=O)NCc1cccc(Cl)c1
not listed: [7] | [18]
inactive: all other assays above

Cc1ccc(C(C)NC(=O)[C@@H](NC(=O)OC(C)C)C(C)C)cc1 (stereo partly specified)
not listed: [7] | [14] | [18]
inactive: all other assays above

Cc1ccc(C)c([N+](=O)[O-])c1
not listed: [7] | [18]
inactive: all other assays above

O=C(CN1CCNCC1)NC1CCCCC1
not listed: [7] | [15] | [18]
inactive: all other assays above
